“And” between values parts separate entries of the source, which are not always exact repeats. Equal entries are not always repeated. Out of some 420,000 compounds screened, about 50,000 (12%) were called active. About 26% were inconclusive and are not listed. Calls come from the whole dose curve; as a rule, active = well fitted inhibition curve with a large enough effect; inconclusive = small, poorly fitted or top-dose-only effect; inactive = flat fitted curve, though single readings scatter. The list comes from a sample in which actives are over-represented; it also holds similar structures and randomly drawn compounds. A call without a number means that no potency is given here.
Assay: qHTS for Inhibitors of human tyrosyl-DNA phosphodiesterase 1 (TDP1): qHTS in cells in presence of CPT; note: nearly all actives have a fitted effect of over 55% in size
Details: chicken DT40 Tdp1-/-;hTDP1 cells + 20 nM CPT, ATP luminescence, 48 h; series mostly up to 46.2 µM
Method in brief: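 Chicken DT40 Tdp1-/- cells stably complemented with human TDP1 were seeded at 400 cells/well in medium containing 20 nM camptothecin, exposed to pin-transferred compounds, and grown at 37 °C for at least 48 hr. Viability was read as ATP luminescence.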
Potency is the fitted concentration of half-maximal effect.

Structure (SMILES)	Potency	activity change, negative = growth inhibition
COc1ccc2c(c1)O/C(=C\c1ccccc1O)C2=O	inactive	
COc1ccc(NC(=O)C2(C)Cc3c(-c4ccc(C(N)=O)cc4)ccnc3O2)cc1 (centres undefined)	inactive	
CSc1ccccc1NC(=O)C(C)N1C(=O)c2ccccc2S1(=O)=O (centres undefined)	inactive	
Cc1cc2nc(-c3ccco3)c(Cc3cccc(F)c3)n2c(C)c1Br	16.4 µM (active)	
CCCc1nc(-c2ccccc2O)n(-c2ccccc2)n1	inactive	
CCN1CCN(C(=O)N[C@@H](C(=O)N[C@@H]2C(=O)N3C(C(=O)O)=C(CSc4nnnn4C)CS[C@H]23)c2ccc(O)cc2)C(=O)C1=O	inactive	
O=c1[nH]c(NCCO)nnc1Cc1ccc(Cl)cc1	inactive	
CC(C)(C)OC(=O)N1CCN(C(=O)c2[nH]c(C(F)(F)F)nc2-c2ccccc2)CC1	inactive	
CC1CCC2(CC1)NC(=O)N(CC(=O)NCc1ccco1)C2=O (centres undefined)	inactive	
Nc1nonc1-n1nnc(C(=O)N/N=C\c2ccncc2)c1CN1CCCCC1	inactive	
COc1ccc(NC(=O)CSc2nnc(-c3ccccc3F)n2C2CC2)cc1S(N)(=O)=O	inactive	
O=C(O)C(c1ccccc1)N1C(=O)/C(=C\c2ccc(-c3cccc(Cl)c3)o2)SC1=S (centres undefined)	inactive	
COc1ccc2c(C)cc3nnnn3c2c1	inactive	
CCc1nc2ccc(C(=O)Nc3cccc(OC)c3)cn2c1N(CCC(C)C)CCN(C)C	inactive	
COC(=O)C1=C[C@@H](C(=O)OC)[C@@H]2C3=C(C(=O)[C@]2(C)NC(=O)c2ccccc2)[C@H](C)n2c(=O)n(C)c(=O)n2[C@@H]3C1	inactive	
COc1ccc(C(CNCC(=O)Nc2ccccc2F)N(C)C)cc1 (centres undefined)	inactive	
Cc1ccc(S(=O)(=O)Nc2ccc3ncccc3c2)cc1	10.3 µM (active)	
CCOC(=O)c1csc(NC(=O)c2ccc(S(=O)(=O)N3CCCC3)cc2)n1	inactive	
O=[N+]([O-])c1ccc(Oc2ccc(F)cc2Br)c2ccncc12	18.4 µM (active)	
O=C(CN1CCN(CC(=O)Nc2ccc3c(c2)OCO3)CC1)Nc1ccc(F)cc1	inactive	
Cc1nnsc1C(=O)N/N=C/c1ccccc1Cl	inactive	
CCc1nc2c(OCc3ccc(Cl)cc3Cl)cccn2c1N(C)C(=O)C(C)C	7.31 µM (active)	
CCOCCOCCC(C(=O)O)P(=O)(c1ccccc1)c1ccccc1 (centres undefined)	inactive	
CCC(C)c1ccc(NC(=S)N2CCCC2)cc1 (centres undefined)	13 µM (active)	
CC(Oc1ccc(F)cc1)C(=O)N1CCN(c2ncccn2)CC1 (centres undefined)	inactive	
Cc1ccccc1OCCSc1nc2ccc(NC(=O)c3ccco3)cc2s1	20.6 µM (active)	

Structure (SMILES)	Potency	activity change, negative = growth inhibition
CCCCC(=O)N(C)c1c(CC)nc2c(OCc3ccc(Cl)cc3Cl)cccn12	20.6 µM (active)	
O=C1NC[C@@H](c2ccccc2)OC(=O)[C@H](Cc2ccc(F)cc2)CC/C=C/C[C@H]1CC(=O)N(CCO)Cc1ccccc1	16.4 µM (active)	
CCOC(=O)C1=C(c2ccccc2)NC(=S)NC1c1ccc(Cl)cc1 (centres undefined)	inactive	
CC1=C(C(=O)OCc2ccccc2)C(c2ccco2)n2ncnc2N1 (centres undefined)	23.1 µM (active)	
Cc1ccnc(NC(=O)CNC(=O)c2ccccc2)c1	inactive	
C=CCOc1nc2c(c(=O)n(C)c(=O)n2C)n1Cc1ccc(Cl)cc1Cl	18.4 µM (active)	
CCOc1ccc2nc(N(CCN(C)C)C(=O)c3ccc4ccccc4c3)sc2c1	inactive	
CCCN(C(=O)COC(=O)CNS(=O)(=O)c1ccc(NC(C)=O)cc1)C1CCS(=O)(=O)C1 (centres undefined)	inactive	
NS(=O)(=O)c1ccc(CCNC(=O)c2ccc([N+](=O)[O-])cc2[N+](=O)[O-])cc1	inactive	
CCCc1cc(=O)oc2c(C)c(OCC(=O)Nc3ccccn3)ccc12	inactive	
COCC(=O)Nc1cc(C(=O)N2CCCC(c3ccccc3)CC2)c2c(c1)nc(-c1ccncc1)n2C (centres undefined)		6.88% [at 9.04 µM] (inactive)
CC(=O)Nc1ccc(NC(=O)CSCc2cnn(-c3ccccc3)c2-n2cccc2)cc1	inactive	
Cc1cccc(C(=O)NCC(=O)OCC(=O)N(C)CC(=O)Nc2ccccc2Cl)c1	inactive	
CCN1CCN(C(=O)C2CCN(S(=O)(=O)c3cc(Cl)ccc3Cl)CC2)CC1	inactive	
COc1cc(C(C)=O)ccc1OC(=O)CN1C(=O)c2ccccc2C1=O	inactive	
O=C(NC(=S)Nc1ccc(Cl)c(C(=O)O)c1)c1cncc(Br)c1	inactive	
Cc1ccc(C)c(NC(=O)CSc2nc3c(oc4ccccc43)c(=O)n2-c2ccccc2)c1	14.6 µM (active)	
COc1cc2c(cc1OC)C(c1ccncc1)CC(=O)N2 (centres undefined)	inactive	
Cc1cc(C)n(-c2nc(O)cc(=O)[nH]2)n1	inactive	
CCOC(=O)[C@]12CCC=C1N(Cc1ccccc1)C(=O)[C@H](CC(=O)N1CCCC1)C2	inactive	
CC1CCN(C(=O)/C(=C\c2ccccc2)NC(=O)c2ccccc2)CC1	inactive	
COc1ccc(Br)c2c1C(=O)CC2	inactive	
S=c1[nH]nc(-c2ccccc2)n1/N=C/c1c[nH]c2ccccc12	inactive	
COC(=O)[C@@H]1C[C@H](NC(=O)c2ccccc2C(F)(F)F)CN1Cc1cccc(O)c1		9.61% [at 9.04 µM] (inactive)
COC(=O)c1sc2ncccc2c1-n1c(C)ccc1C	inactive	
COc1ccccc1S(=O)(=O)c1c(C)cc(C)[nH]c1=O	inactive	

Structure (SMILES)	Potency	activity change, negative = growth inhibition
COc1ccc(C(=O)Nc2ccc3nc(N4CCCCC4)cc(C)c3c2)cc1OC	23.1 µM (active) and 20.6 µM (active)	
CCCCNC(=O)C(=O)c1ccccc1NC(C)=O	inactive	
COc1ccc(/C=N/N(C)C2=NS(=O)(=O)c3ccccc32)cc1OC	inactive	
O=C(COC(=O)c1c(Cl)cccc1Cl)Nc1cccc(S(=O)(=O)NC2=NCCCCC2)c1	inactive	
O=[N+]([O-])c1ccc(N2CCN(S(=O)(=O)c3ccccc3)CC2)cc1N1CCc2ccccc2C1	inactive	
CN1CCN(C(=O)c2ccccc2NC(=O)COc2ccccc2Cl)CC1	inactive	
Cc1ccc(NC(=O)Cn2cnc3nc4c(cc3c2=O)CCCC4)cc1Cl	inactive	
O=C(O)C1CCCN(CCC=C(c2ccccc2)c2ccccc2)C1 (centres undefined)	inactive	
CCOC(=O)N1CCc2c(sc3c2C(=O)NC(c2ccccc2F)N3)C1 (centres undefined)	20.6 µM (active)	
O=C(CN1CCN(c2cccc(Cl)c2)CC1)Nc1ccc(S(=O)(=O)N2CCOCC2)cc1	20.6 µM (active)	
CC(C)C[C@H]1CNC(=S)N1C[C@H]1CCCN1C[C@H](Cc1ccc(O)cc1)N1C[C@H](Cc2ccc(O)cc2)N(CC2CCCCC2)C1=S	25.9 µM (active)	
COc1cc(NC(=O)Cn2c(=O)n(Cc3ccco3)c(=O)c3oc4ccccc4c32)cc(OC)c1	inactive	
COc1ccc(C(=O)N/N=C(\C)CC(=O)Nc2ccc(Cl)cn2)cc1	inactive	
Brc1c(CSc2nncc3ccccc23)nc2ccccn12	inactive	
O=C(COc1ccccc1)Nc1cc2c3c(c1)CC(=O)N3CCC2	inactive	
COc1ccc(C(=O)N2CCC3(CCCN(C(c4ccccc4)c4ccccc4)C3)CC2)cc1	inactive	
Cc1ccc(NC(=O)C2CCCN2C(=O)OCc2ccccc2)cc1C (centres undefined)	inactive	
CCOc1ccc(CNC(=O)Cn2cc3c(n2)-c2c(oc(C(=O)N4CCCC4)c2C)CC3)cc1	29.1 µM (active)	
Cc1ccc(S(=O)(=O)N2CCN(C(=O)Cc3sc(C)nc3-c3ccc(F)cc3)CC2)c(C)c1	18.4 µM (active)	
COc1ccc(N2CCN(C(=O)c3ccc(N4CCCCS4(=O)=O)cc3)CC2)cc1	inactive	
CN1C(=O)[C@H]2[C@@H](C3CC3)N3C(=O)CN(Cc4ccccc4)C(=O)[C@@]3(C)[C@H]2C1=O	inactive	
CC(C)Oc1ccc(Oc2ccc(C(F)(F)F)cn2)cc1	inactive	
CCOc1ccc(NC(=O)CSc2nncn2C)cc1	inactive	
C/C(N)=C(/C#N)C(=O)COC(=O)C1=NN(c2ccccc2)C(=O)CC1	inactive	
COC(=O)c1sc2ncccc2c1OCc1ccc(Cl)cc1Cl	inactive	
CCc1ccc(C(=O)COC(=O)c2ccco2)cc1	inactive	

Structure (SMILES)	Potency	activity change, negative = growth inhibition
O=C(COC(=O)Cc1ccccc1F)NCCc1ccccc1	inactive	
COc1cc(C(=O)NCC2(c3ccccc3)CCCC2)ccc1OC(C)C	20.6 µM (active)	
COc1ccc(Nc2cc(Cl)ccc2C(=O)O)cn1	inactive	
COc1ccc(CN2CC[C@H]3C=CC[C@@H](C(=O)N4CCOCC4)[C@H]3C2=O)cc1OC	inactive	
Nc1nnc(SCn2nnc3ccccc3c2=O)s1	inactive	
COC(=O)CNC(=O)c1cc(-c2ccncc2)nc2ccccc12	inactive	
CCN(CC)S(=O)(=O)c1ccc(Cl)c(C(=O)NCCN2CCOCC2)c1	inactive	
CC1(C)CC(=O)C=C(c2cccc3c2Oc2ccccc2S3)C1	inactive	
O=C(CCc1ccccc1)NCc1ccc2c(c1)CCN2C(=O)c1ccccc1	10.3 µM (active)	
CCOc1ccc(C(C)=O)cc1COC(=O)CNC(=O)c1cccs1	inactive	
O=C(CSc1nc(=O)n(Cc2cccnc2)c2c1CCC2)Nc1ccc(F)cc1F	inactive	
CN(C(=O)CCN1C(=O)/C(=C/c2ccccc2F)SC1=S)C1CCS(=O)(=O)C1 (centres undefined)	inactive	
COc1ccc(-n2nc(C(=O)NCC(=O)N3CCC(C(N)=O)CC3)c3ccccc3c2=O)cc1OC	inactive	
C[C@@H](NC(=O)[C@@H]1Cc2ccccc2CN1)C(=O)NC1CCCC1	inactive	
O=C(NN1CCOCC1)c1cccc(F)c1	inactive	
CCSc1nnc2c(n1)OC(c1ccc(OCC(=O)O)cc1)Nc1ccccc1-2 (centres undefined)	inactive	
CC(Oc1cccc(Cl)c1)C(=O)Nc1ccc(S(=O)(=O)Nc2ncccn2)cc1 (centres undefined)	inactive	
COCCn1c(SCC(=O)Nc2nc(C)cs2)nnc1C(C)C	inactive	
COc1ccc(NC(=O)c2sc(N)nc2-c2ccccc2)cc1	inactive	
O=C(O)CCCCCCCCc1cn(CN2C(=O)c3ccccc3C2=O)nn1	inactive	
O=C(NCCc1ccc(Cl)cc1)c1cccc(N2CCCC2=O)c1	inactive	
O=C(COC(=O)c1ccc(N2CCCC2=O)cc1)c1ccc(OC(F)F)cc1	inactive	
O=C(NCCS(=O)(=O)NCc1ccc(F)cc1)c1ccccc1	inactive	
O=C(O)CC(SCC(=O)Nc1ccc(Br)cc1)C(=O)O (centres undefined)	inactive	
CCc1ccccc1NC(=O)c1cnn(-c2ccc(F)cc2)c1C1CCNCC1	inactive	
CCOC(=O)C1CCc2nc3ccccc3c(=O)n21 (centres undefined)	inactive	
